Experimental data taken from the supplement of paper PMC6555819.

tested on: PXR:RXRa (NR concentration 270 nM, RXRa partner concentration 90 nM); test: PBM binding z-score (relative to random genomic background probes); higher = stronger binding; sequences stand for … in GC…GCGATTGACAGCGTAGAATGAAGG
How it was run: (§1)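 Regression normalization was applied to scanned fluorescence from custom Agilent 4×180K protein-binding microarrays. Before scanning, arrays were incubated 1 h with ligand-free nuclear receptor dimers, and binding was detected with antibodies against each partner (one per run). Binding z-scores use the random background probes as reference.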

Sequence | PBM binding z-score
CCTTACGGGTCACGAGGTTATAACACGACGAGCG | 4.38
GGAACGAGTGCATTCGAGTTGATAGCATGGCGAT | 2.91
TAGCCTCGGTCATGGGCCAGTATACCACGCGAAC | -0.176
TCGAGTAGGTTAGGGGCATTGAGAATGGCGTCGA | 0.449
CCTAGCTGGCCAGGGTCACTCAAGCATTTCGCTT | 2.53
CCAACTGGGGCATAAGGTTACCATAAGCCAGCCC | 0.561
CTACCAAGGTGCACAAGGTCGTTGATTACTATTC | 1.86
TCAGATAGGTAATACAGGTGAAAGTCGGCATCTA | 0.557
GGAACGAGGGCATTCGAGTTAATAGCATGGCGAT | 3.48
CCTAGCAGGCCAATCTGAGTCACTCAAGGCTTGA | -0.832
CTACCATGGTGAACAAGGTCGTTGATTACTATTC | 1.56
ATCTCTAGATAAAGATAGTTCAGTGAATGCAAAT | 0.206
TCTAGTTTGTCACGGAGGTCACACACGACGGGTA | 4.44
CAAACTAGGTCACCGGAAGGTCAAAGTGCGCATG | 6.12
TCGAGTAGGTTAGTCGGCGCATTCAGCCAACATA | -0.463
CCTAGCAGGCCACTCTGGGTCACTCAAGGCTTGA | 1.04
TCATATAGGTAAATGCTATGTGAAAGTCCGATCT | 0.621
AGTCAAAGTTCAGGACGAGGTAACGTCAAGCACG | 3.06
TGTTAAAGTTCAAAGGTAACGTAAGTATCCACAC | 5.77
AGAATGAGGTTATTAAGATCACGGAATTGCGGTC | 1.55

Sequence | PBM binding z-score
CCTTACGGGTCACGGACAGGTTATAGCATTTGGA | 4.82
CTCGAAAGGTCGGTTGAGGTGAGTATTCGGATAA | 3.05
ACAGACAGGTGATGCAGGTAACTCAGGCTATCAT | -0.33
CCATACGGGTCACTCCAGGTTATAGCATCGGAGT | 4.94
TAGCCTAGGTCAGATCGGGCCATTATACGCTATA | 2.69
CCCTACGGGTCACTCCAGGTTATAGCATCGGAGT | 5.1
CCTACTGGGCCAAGGACATTGATCAGTCAAAGCA | -0.555
TCTTGTAGATCAAGAAGGTTAAGAAAGCCTGAGT | 0.858
CCTTACGGGTCACGAGGTTATAGCACGACGAGCG | 4.46
CTACCAAGGTGAACAAGGCCGTTGATTACTATTC | 0.327
GCAGACAGGTGAAACGCGGGTAACTCAGGGTGGC | -0.0302
CCAGACAGGTGAGAAGGTATCTCAGCCTCGATTA | -0.407
CTACCAAGGTGAACAAGGTCGTGGATTACTATTC | 2.46
CCTTACGGGTCACTCCAGGTTATAGAATCGGAGT | 5.29
ATCTAAAGGTCGACGAGGTGAGTATACACCGTTT | 3.26
ATACCTAGGTGATCGTGAGGTCGTTGATACTAAC | 2.64
TAGTCTAGGTCAGATCGGGCCAGTATACGCTATA | 1.33
AGTCAAAGTTCATCTAGGTAACGTACGATATGCT | 5.22
CCGACTGGGGCAGAAAGGTTACCAGACCATCCGG | 0.737
TCATATAGGTAAATGCTTGGTGAAAGTCCGATCT | 0.501

tested on: PXR homodimer (NR concentration 270 nM); test: as above
How it was run: as §1

Sequence | PBM binding z-score
CCTTACGGGTCACGAGGTTATAACACGACGAGCG | 0.145
GGAACGAGTGCATTCGAGTTGATAGCATGGCGAT | 3.49
TAGCCTCGGTCATGGGCCAGTATACCACGCGAAC | -0.497
TCGAGTAGGTTAGGGGCATTGAGAATGGCGTCGA | 0.233
CCTAGCTGGCCAGGGTCACTCAAGCATTTCGCTT | -0.342
CCAACTGGGGCATAAGGTTACCATAAGCCAGCCC | -0.309
CTACCAAGGTGCACAAGGTCGTTGATTACTATTC | 1.22
TCAGATAGGTAATACAGGTGAAAGTCGGCATCTA | 0.387
GGAACGAGGGCATTCGAGTTAATAGCATGGCGAT | 0.437
CCTAGCAGGCCAATCTGAGTCACTCAAGGCTTGA | -0.519
CTACCATGGTGAACAAGGTCGTTGATTACTATTC | 0.655
ATCTCTAGATAAAGATAGTTCAGTGAATGCAAAT | 0.643
TCTAGTTTGTCACGGAGGTCACACACGACGGGTA | 1.91
CAAACTAGGTCACCGGAAGGTCAAAGTGCGCATG | 1.81
TCGAGTAGGTTAGTCGGCGCATTCAGCCAACATA | -0.787
CCTAGCAGGCCACTCTGGGTCACTCAAGGCTTGA | -0.493
TCATATAGGTAAATGCTATGTGAAAGTCCGATCT | -0.0684
AGTCAAAGTTCAGGACGAGGTAACGTCAAGCACG | 1.42
TGTTAAAGTTCAAAGGTAACGTAAGTATCCACAC | 4.11
AGAATGAGGTTATTAAGATCACGGAATTGCGGTC | 1.01

Sequence | PBM binding z-score
CCTTACGGGTCACGGACAGGTTATAGCATTTGGA | 0.261
CTCGAAAGGTCGGTTGAGGTGAGTATTCGGATAA | -0.0873
ACAGACAGGTGATGCAGGTAACTCAGGCTATCAT | 0.04
CCATACGGGTCACTCCAGGTTATAGCATCGGAGT | 0.464
TAGCCTAGGTCAGATCGGGCCATTATACGCTATA | -0.448
CCCTACGGGTCACTCCAGGTTATAGCATCGGAGT | 0.472
CCTACTGGGCCAAGGACATTGATCAGTCAAAGCA | -0.0775
TCTTGTAGATCAAGAAGGTTAAGAAAGCCTGAGT | 0.332
CCTTACGGGTCACGAGGTTATAGCACGACGAGCG | 0.418
CTACCAAGGTGAACAAGGCCGTTGATTACTATTC | 0.451
GCAGACAGGTGAAACGCGGGTAACTCAGGGTGGC | -0.747
CCAGACAGGTGAGAAGGTATCTCAGCCTCGATTA | 0.0596
CTACCAAGGTGAACAAGGTCGTGGATTACTATTC | 0.298
CCTTACGGGTCACTCCAGGTTATAGAATCGGAGT | 0.455
ATCTAAAGGTCGACGAGGTGAGTATACACCGTTT | 0.284
ATACCTAGGTGATCGTGAGGTCGTTGATACTAAC | 2
TAGTCTAGGTCAGATCGGGCCAGTATACGCTATA | -0.0787
AGTCAAAGTTCATCTAGGTAACGTACGATATGCT | 6.7
CCGACTGGGGCAGAAAGGTTACCAGACCATCCGG | -0.356
TCATATAGGTAAATGCTTGGTGAAAGTCCGATCT | 0.156
